Common to all, as to experiment: DAPPL (digital affinity profiling via proximity ligation, sequencing); 10 mM Tris-HCl pH 7.5, 50 mM NaCl, 1 mM DTT, 4% glycerol, room temperature, 30 min; GST-TFs on glutathione beads, 16-mer random dsDNA library, 0.1% formaldehyde crosslink after washing; high values mean tight binding
Experiment [1] has as its target T1, FEV (Homo sapiens, UniProt Q99581 1-238).
T1 sequence: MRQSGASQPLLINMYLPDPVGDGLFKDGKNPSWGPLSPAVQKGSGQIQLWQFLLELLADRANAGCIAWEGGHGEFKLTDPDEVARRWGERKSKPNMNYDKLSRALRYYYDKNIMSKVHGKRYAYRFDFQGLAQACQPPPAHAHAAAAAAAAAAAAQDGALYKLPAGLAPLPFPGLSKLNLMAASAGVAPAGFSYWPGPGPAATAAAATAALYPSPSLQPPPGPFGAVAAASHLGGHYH
As to conditions: protein: recombinant; tags: N-terminal GST; dsDNA, one strand shown. The procedure, abridged:
(§1)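 In yeast, human transcription factors were expressed with a GST fusion, then pulled down on glutathione beads and given DNA barcodes. Pooled with a tag-only sample, they were exposed to 200 nmole of a 16-mer random double-stranded DNA library (Tris/NaCl/DTT/glycerol buffer, room temperature, 30 min), washed, crosslinked with 0.1% formaldehyde, proximity-ligated using BsaI/T4 ligase for 1 h at 37 °C, PCR-amplified and read on an Illumina NextSeq500. Each hexamer's frequency of reads for a factor, divided by the matching frequency for the tag-only sample, gives the binding signal.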

In experiment [2] the target is ETV5 (Homo sapiens, UniProt P41161 1-510). As to conditions: protein: recombinant; tags: N-terminal GST; dsDNA, one strand shown. In a few lines:
as §1

In experiment [3] the target is HSF1 (Homo sapiens, UniProt Q00613 1-529). To be noted: protein: recombinant; tags: N-terminal GST; chain copies: 3; dsDNA, one strand shown. The procedure, abridged: as §1
HSF1, sequence (Q00613 whole entry): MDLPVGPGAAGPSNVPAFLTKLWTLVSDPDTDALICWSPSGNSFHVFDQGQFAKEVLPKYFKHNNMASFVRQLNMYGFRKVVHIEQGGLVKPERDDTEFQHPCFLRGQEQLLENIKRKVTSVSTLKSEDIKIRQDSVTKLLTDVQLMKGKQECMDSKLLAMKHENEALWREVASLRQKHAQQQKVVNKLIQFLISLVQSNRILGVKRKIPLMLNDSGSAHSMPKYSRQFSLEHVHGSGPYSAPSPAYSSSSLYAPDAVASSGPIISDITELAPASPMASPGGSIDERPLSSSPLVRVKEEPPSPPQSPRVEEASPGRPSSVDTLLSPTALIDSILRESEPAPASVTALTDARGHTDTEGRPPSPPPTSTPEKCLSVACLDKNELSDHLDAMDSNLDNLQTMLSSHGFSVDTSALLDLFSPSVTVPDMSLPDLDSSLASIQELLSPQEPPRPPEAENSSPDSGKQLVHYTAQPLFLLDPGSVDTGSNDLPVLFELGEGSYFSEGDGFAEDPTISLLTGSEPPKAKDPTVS
For experiment [4], the target named is T2, SPIC (Homo sapiens, UniProt Q8N5J4 1-248).
T2 sequence: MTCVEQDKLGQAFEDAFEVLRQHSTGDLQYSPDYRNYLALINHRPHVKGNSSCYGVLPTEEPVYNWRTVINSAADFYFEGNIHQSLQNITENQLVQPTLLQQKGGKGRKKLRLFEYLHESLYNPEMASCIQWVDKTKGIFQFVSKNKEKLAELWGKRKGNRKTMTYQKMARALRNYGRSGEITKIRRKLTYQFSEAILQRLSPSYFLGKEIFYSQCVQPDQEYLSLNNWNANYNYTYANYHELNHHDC
As to conditions: protein: recombinant; tags: N-terminal GST; dsDNA, one strand shown. The procedure, abridged:
as §1

Experiment [5] has as its target ELF4 (Homo sapiens, UniProt Q99607 1-663). As to conditions: protein: recombinant; tags: N-terminal GST; dsDNA, one strand shown. The procedure, abridged:
as §1

Experiment [6] addresses T3, ELK4 (Homo sapiens, UniProt P28324-2 1-405).
T3 sequence: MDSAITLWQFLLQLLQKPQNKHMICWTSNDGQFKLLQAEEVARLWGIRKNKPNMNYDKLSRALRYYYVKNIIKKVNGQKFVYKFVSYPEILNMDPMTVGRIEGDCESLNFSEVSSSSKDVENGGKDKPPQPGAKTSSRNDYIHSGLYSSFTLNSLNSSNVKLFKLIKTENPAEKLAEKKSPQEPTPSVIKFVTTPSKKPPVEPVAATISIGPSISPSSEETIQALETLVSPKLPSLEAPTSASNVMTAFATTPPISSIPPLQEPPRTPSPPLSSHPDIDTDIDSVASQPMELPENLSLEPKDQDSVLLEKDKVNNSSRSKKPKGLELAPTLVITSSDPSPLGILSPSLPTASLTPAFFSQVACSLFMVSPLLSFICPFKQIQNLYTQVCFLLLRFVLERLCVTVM
As to conditions: protein: recombinant; tags: N-terminal GST; dsDNA, one strand shown. The procedure, abridged:
as §1

The target of experiment [7] is T4, ETV2 (Homo sapiens, UniProt O00321 1-342).
T4 sequence: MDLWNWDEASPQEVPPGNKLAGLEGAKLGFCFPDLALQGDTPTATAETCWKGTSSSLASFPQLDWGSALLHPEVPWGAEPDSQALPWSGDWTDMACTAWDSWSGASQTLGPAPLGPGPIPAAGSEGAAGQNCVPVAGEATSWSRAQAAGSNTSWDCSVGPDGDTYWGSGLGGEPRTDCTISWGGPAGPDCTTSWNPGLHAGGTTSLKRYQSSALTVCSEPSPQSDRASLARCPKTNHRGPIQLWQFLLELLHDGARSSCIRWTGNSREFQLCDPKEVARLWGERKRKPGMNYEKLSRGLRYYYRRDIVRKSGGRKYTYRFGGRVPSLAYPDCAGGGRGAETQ
To be noted: protein: recombinant; tags: N-terminal GST; dsDNA, one strand shown. The procedure, abridged:
as §1

Experiment [8] deals with T5, ELF3 (Homo sapiens, UniProt P78545 1-371).
T5 sequence: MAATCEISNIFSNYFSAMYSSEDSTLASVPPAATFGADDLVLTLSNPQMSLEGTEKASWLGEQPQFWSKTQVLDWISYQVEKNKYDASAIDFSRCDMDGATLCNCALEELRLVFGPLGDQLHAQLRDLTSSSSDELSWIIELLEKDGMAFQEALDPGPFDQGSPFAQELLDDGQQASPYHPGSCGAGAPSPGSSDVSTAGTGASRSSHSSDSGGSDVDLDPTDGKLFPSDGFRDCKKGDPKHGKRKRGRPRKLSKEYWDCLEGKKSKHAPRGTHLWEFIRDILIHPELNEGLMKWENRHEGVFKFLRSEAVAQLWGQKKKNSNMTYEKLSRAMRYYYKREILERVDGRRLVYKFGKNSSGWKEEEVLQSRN
As to conditions: protein: recombinant; tags: N-terminal GST; dsDNA, one strand shown. In a few lines:
as §1

Experiment [9] deals with CRX (Homo sapiens, UniProt O43186 1-299). To be noted: protein: recombinant; tags: N-terminal GST; dsDNA, one strand shown. In a few lines:
as §1

Experiment [10] addresses ETV1 (Homo sapiens, UniProt P50549 1-477). As to conditions: protein: recombinant; tags: N-terminal GST; dsDNA, one strand shown. The procedure, abridged:
as §1

From PMC7862700, “An all-to-all approach to the identification of sequence-specific readers for epigenetic DNA modifications on cytosine” come the findings set out here.

ETV1, sequence (P50549 whole entry): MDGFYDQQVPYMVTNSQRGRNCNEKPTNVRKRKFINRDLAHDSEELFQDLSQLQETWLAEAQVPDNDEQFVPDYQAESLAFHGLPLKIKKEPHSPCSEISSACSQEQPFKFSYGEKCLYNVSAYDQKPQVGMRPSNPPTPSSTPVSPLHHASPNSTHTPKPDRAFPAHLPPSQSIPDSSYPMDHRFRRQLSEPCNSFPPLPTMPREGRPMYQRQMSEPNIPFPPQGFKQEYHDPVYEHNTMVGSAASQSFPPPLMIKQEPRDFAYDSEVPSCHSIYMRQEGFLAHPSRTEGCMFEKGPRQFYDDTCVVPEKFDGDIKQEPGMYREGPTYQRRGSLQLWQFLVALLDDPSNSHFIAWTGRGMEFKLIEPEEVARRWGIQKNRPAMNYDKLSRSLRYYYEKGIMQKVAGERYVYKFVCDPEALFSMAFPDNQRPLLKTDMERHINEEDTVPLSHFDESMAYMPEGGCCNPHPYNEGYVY
CRX, sequence (O43186 whole entry): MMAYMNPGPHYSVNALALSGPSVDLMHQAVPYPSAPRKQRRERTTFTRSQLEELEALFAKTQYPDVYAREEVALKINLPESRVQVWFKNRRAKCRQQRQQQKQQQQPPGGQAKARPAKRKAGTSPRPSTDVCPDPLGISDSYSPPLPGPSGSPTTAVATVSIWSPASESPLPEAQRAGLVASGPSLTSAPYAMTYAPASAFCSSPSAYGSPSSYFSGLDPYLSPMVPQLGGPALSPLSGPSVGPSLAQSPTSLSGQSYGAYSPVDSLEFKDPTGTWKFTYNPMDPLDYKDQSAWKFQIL
ETV5, sequence (P41161 whole entry): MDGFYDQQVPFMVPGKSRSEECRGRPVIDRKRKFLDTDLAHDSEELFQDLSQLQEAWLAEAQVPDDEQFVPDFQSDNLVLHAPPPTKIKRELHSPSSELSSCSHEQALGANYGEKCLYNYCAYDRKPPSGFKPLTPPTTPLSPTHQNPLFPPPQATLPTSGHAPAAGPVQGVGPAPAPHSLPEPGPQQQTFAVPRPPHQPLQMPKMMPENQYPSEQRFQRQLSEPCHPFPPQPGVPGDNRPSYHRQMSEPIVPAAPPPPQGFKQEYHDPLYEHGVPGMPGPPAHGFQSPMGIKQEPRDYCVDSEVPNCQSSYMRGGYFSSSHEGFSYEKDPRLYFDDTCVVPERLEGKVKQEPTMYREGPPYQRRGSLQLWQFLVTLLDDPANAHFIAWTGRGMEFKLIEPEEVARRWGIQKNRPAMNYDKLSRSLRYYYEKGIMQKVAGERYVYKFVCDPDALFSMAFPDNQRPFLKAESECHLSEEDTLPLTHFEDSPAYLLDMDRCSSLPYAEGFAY
ELF4, sequence (Q99607 whole entry): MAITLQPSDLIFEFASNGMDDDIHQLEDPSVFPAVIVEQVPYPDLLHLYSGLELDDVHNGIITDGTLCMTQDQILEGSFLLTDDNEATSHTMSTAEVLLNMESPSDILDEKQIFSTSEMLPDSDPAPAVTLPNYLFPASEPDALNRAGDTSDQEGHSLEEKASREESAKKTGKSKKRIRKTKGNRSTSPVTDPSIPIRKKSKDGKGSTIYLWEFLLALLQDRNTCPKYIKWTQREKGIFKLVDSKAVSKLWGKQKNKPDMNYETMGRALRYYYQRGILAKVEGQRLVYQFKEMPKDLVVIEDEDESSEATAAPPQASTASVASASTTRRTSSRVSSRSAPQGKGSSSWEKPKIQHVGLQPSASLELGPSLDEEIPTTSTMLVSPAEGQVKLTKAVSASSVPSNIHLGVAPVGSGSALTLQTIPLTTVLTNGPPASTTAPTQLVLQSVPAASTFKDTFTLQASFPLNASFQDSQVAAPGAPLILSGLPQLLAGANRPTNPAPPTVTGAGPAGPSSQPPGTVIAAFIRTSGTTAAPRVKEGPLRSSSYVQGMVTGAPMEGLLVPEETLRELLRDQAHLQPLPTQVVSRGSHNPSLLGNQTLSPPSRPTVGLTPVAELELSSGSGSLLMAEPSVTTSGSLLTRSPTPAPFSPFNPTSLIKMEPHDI

For TTTCGA, the binding signal in experiment [1] was 1.48 fold enrichment (6-mer frequency, TF over GST control); in [2], 1.54 fold enrichment (6-mer frequency, TF over GST control); in [3], 2.5 fold enrichment (6-mer frequency, TF over GST control); in [4] it was 1.18 fold enrichment (6-mer frequency, TF over GST control); in experiment [5] it was 1.57 fold enrichment (6-mer frequency, TF over GST control); in experiment [6], 1.5 fold enrichment (6-mer frequency, TF over GST control). For the same sequence, the binding signal in experiment [7] is 1.32 fold enrichment (6-mer frequency, TF over GST control); in experiment [8] it was 1.39 fold enrichment (6-mer frequency, TF over GST control); in [9], 1.86 fold enrichment (6-mer frequency, TF over GST control); in [10], 1.5 fold enrichment (6-mer frequency, TF over GST control).
Regarding TCCGTA, the binding signal was 1.43 fold enrichment (6-mer frequency, TF over GST control) in experiment [1]; 1.62 fold enrichment (6-mer frequency, TF over GST control) in [2]; 1.1 fold enrichment (6-mer frequency, TF over GST control) in [3]; 1.56 fold enrichment (6-mer frequency, TF over GST control) in experiment [4]; 1.47 fold enrichment (6-mer frequency, TF over GST control) in experiment [5]; 1.6 fold enrichment (6-mer frequency, TF over GST control) in experiment [6]. Also, the binding signal was 1.63 fold enrichment (6-mer frequency, TF over GST control) in [7]; 1.47 fold enrichment (6-mer frequency, TF over GST control) in experiment [8]; 1.21 fold enrichment (6-mer frequency, TF over GST control) in experiment [9]; 1.47 fold enrichment (6-mer frequency, TF over GST control) in experiment [10].
CTTCCT: the binding signal in [1] is 2.94 fold enrichment (6-mer frequency, TF over GST control); in experiment [2] it was 3.4 fold enrichment (6-mer frequency, TF over GST control); in [3], 1.4 fold enrichment (6-mer frequency, TF over GST control); in [4], 3.47 fold enrichment (6-mer frequency, TF over GST control); in experiment [5], 2.83 fold enrichment (6-mer frequency, TF over GST control); in [6], 2.83 fold enrichment (6-mer frequency, TF over GST control). Further, the binding signal in [7] is 3.38 fold enrichment (6-mer frequency, TF over GST control); in [8], 2.95 fold enrichment (6-mer frequency, TF over GST control); in experiment [9] it was 1.19 fold enrichment (6-mer frequency, TF over GST control); in experiment [10] it was 3.18 fold enrichment (6-mer frequency, TF over GST control).
For the sequence TACTAT, the binding signal in [1] was 1.31 fold enrichment (6-mer frequency, TF over GST control); in experiment [2] it was 1.31 fold enrichment (6-mer frequency, TF over GST control); in [3], 1.37 fold enrichment (6-mer frequency, TF over GST control); in experiment [4], 1.45 fold enrichment (6-mer frequency, TF over GST control); in experiment [5] it was 1.35 fold enrichment (6-mer frequency, TF over GST control); in experiment [6], 1.33 fold enrichment (6-mer frequency, TF over GST control). Moreover, the binding signal in experiment [7] was 1.4 fold enrichment (6-mer frequency, TF over GST control); in experiment [8], 1.2 fold enrichment (6-mer frequency, TF over GST control); in experiment [9] it was 1.48 fold enrichment (6-mer frequency, TF over GST control); in experiment [10], 1.28 fold enrichment (6-mer frequency, TF over GST control).
As to ATTAAT, the binding signal was 1.16 fold enrichment (6-mer frequency, TF over GST control) in experiment [1]; 1.26 fold enrichment (6-mer frequency, TF over GST control) in experiment [2]; 2.47 fold enrichment (6-mer frequency, TF over GST control) in [3]; 1.18 fold enrichment (6-mer frequency, TF over GST control) in [4]; 1.19 fold enrichment (6-mer frequency, TF over GST control) in [5]; 1.23 fold enrichment (6-mer frequency, TF over GST control) in [6]. The binding signal was 1.25 fold enrichment (6-mer frequency, TF over GST control) in [7]; 1.05 fold enrichment (6-mer frequency, TF over GST control) in experiment [8]; 3.95 fold enrichment (6-mer frequency, TF over GST control) in [9]; 1.25 fold enrichment (6-mer frequency, TF over GST control) in experiment [10].
Take CCTTCC: the binding signal in experiment [1] is 2.78 fold enrichment (6-mer frequency, TF over GST control); in [2] it was 2.73 fold enrichment (6-mer frequency, TF over GST control); in experiment [3], 1.81 fold enrichment (6-mer frequency, TF over GST control); in experiment [4], 2.36 fold enrichment (6-mer frequency, TF over GST control); in experiment [5], 2.5 fold enrichment (6-mer frequency, TF over GST control); in [6], 2.19 fold enrichment (6-mer frequency, TF over GST control). Further, the binding signal is 2.51 fold enrichment (6-mer frequency, TF over GST control) in experiment [7]; 2.27 fold enrichment (6-mer frequency, TF over GST control) in experiment [8]; 1.26 fold enrichment (6-mer frequency, TF over GST control) in experiment [9]; 2.55 fold enrichment (6-mer frequency, TF over GST control) in [10].
For CTGGTT, the binding signal in experiment [1] is 1.19 fold enrichment (6-mer frequency, TF over GST control); in experiment [2] it was 1.36 fold enrichment (6-mer frequency, TF over GST control); in experiment [3], 1.24 fold enrichment (6-mer frequency, TF over GST control); in experiment [4] it was 1.43 fold enrichment (6-mer frequency, TF over GST control); in experiment [5], 1.33 fold enrichment (6-mer frequency, TF over GST control); in experiment [6], 1.46 fold enrichment (6-mer frequency, TF over GST control). Further, the binding signal is 1.2 fold enrichment (6-mer frequency, TF over GST control) in experiment [7]; 1.22 fold enrichment (6-mer frequency, TF over GST control) in [8]; 1.22 fold enrichment (6-mer frequency, TF over GST control) in experiment [9]; 1.3 fold enrichment (6-mer frequency, TF over GST control) in experiment [10].
With GTAATA, the binding signal in experiment [1] was 1.11 fold enrichment (6-mer frequency, TF over GST control); in [2], 1.13 fold enrichment (6-mer frequency, TF over GST control); in experiment [3] it was 1.24 fold enrichment (6-mer frequency, TF over GST control); in experiment [4], 1.27 fold enrichment (6-mer frequency, TF over GST control); in experiment [5] it was 1.16 fold enrichment (6-mer frequency, TF over GST control); in [6] it was 1.27 fold enrichment (6-mer frequency, TF over GST control). Besides, the binding signal is 1.09 fold enrichment (6-mer frequency, TF over GST control) in [7]; 1.22 fold enrichment (6-mer frequency, TF over GST control) in [8]; 1.52 fold enrichment (6-mer frequency, TF over GST control) in [9]; 1.13 fold enrichment (6-mer frequency, TF over GST control) in [10].
